From PubChem BioAssay
A selection: hits, their analogues and other compounds. The true share with any hit is near 3.2%.
FBA Mtb inh: Mtb fructose-bisphosphate aldolase inhibition; actives 2.3% (n = 360,000); purified M. tuberculosis FBA, fluorescence read-out; inhibition, % at 1 µM; AID 588726; P9WQA3; in the data active means inhibition above about 27%;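 further: 0% = vehicle and 100% = reference inhibitor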
Target sequence (P9WQA3 whole entry, looked up): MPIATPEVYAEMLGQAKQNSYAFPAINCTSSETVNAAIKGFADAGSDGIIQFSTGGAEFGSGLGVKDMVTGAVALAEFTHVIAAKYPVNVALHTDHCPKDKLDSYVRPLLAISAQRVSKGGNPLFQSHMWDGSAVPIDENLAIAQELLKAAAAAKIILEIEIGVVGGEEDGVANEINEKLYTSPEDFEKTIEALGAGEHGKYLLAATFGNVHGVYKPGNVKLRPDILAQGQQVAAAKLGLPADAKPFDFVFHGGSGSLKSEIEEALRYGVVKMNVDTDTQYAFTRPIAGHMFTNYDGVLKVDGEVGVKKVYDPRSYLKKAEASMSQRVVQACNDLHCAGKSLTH
GDH-TPI counter: counter-screen for M. tuberculosis FBA inhibitors: GDH-TPI coupled enzymes. GDH-TPI coupled enzyme counterscreen, NADH absorbance. inhibition, % at 4.8 µM. actives 1.2% (n = 360,000); in the data active means inhibition above about 30%;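 further: 0% = DMSO wells and 100% = wells lacking the enzyme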
UGM FP inh: Mtb UDP-galactopyranose mutase inhibition; P9WIQ1; purified UGM, fluorescence polarization probe displacement; inhibition, % at 10 µM; actives 0.06% (n = 320,000); in the data active means inhibition above about 10%, passing the limit was not always enough
SSB-PriA inh: K. pneumoniae PriA-SSBct interaction inhibition. actives 0.6% (n = 430,000). AlphaScreen SSBct-PriA binding, biotinylated peptide. inhibition, % at 33 µM; in the data active means inhibition mostly above about 37%, no sharp cut-off; inactive means mostly below about 20%;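 further: plate controls were negative control peptide for no effect and reference peptide for full effect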
Mtb bLac sens: beta-lactam sensitization of Mtb H37Rv; M. tuberculosis H37Rv growth with meropenem, percent inhibition; inhibition, % at 25 µM; actives 0.27% (n = 330,000); call rule not given here;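 further: growth measured after seven days incubation then overnight dye step; 0% = bacteria only wells and 100% = bacteria with antibiotic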
Rv3671c inh: inhibitors of M. tuberculosis serine protease Rv3671c; P9WHR9; inhibition, % at 5.96 µM; actives 0.048% (n = 320,000); AID 2606; in the data active means inhibition above about 38%;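 further: extracellular domain of Rv3671c used as enzyme; 0% = enzyme with DMSO and 100% = no enzyme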
Starred values were filed as active, the others as inactive; x = no result given; + = active, no number.

SMILES	FBA Mtb inh	GDH-TPI counter	UGM FP inh	SSB-PriA inh	Mtb bLac sens	Rv3671c inh
Cc1ccc(Nc2ccc(S(=O)(=O)N3CCOCC3)cc2[N+](=O)[O-])c(C)c1	1	-6	1	51*	5	-2
CN(C)C=Nc1nc(-c2ccc3ccccc3c2)cs1	x	x	x	-5	x	x
CC(C(=O)N=Nc1c(O)[nH]c2ccccc12)n1cnc2ccccc2c1=O (stereo not given)	-1	10	-1	3	8	2
Cc1ccn2c(C(=O)N/N=C\c3ccccc3[N+](=O)[O-])c(C)nc2c1	9	44*	-4	x	-1	-5
COc1ccc(/C=N/NC(=O)c2nc(-c3ccccc3)n(-c3ccccc3)n2)cc1	1	33*	3	x	-5	-8
Cc1ccc2nc3c(cc(C(=O)NCC4CCCO4)c(=N)n3CCCOC(C)C)c(=O)n2c1 (stereo not given)	+	-8	x	5	7	-14
CCOc1ccc(CC(=O)NCc2sc(-c3cccs3)nc2C)cc1	x	x	x	-5	x	x
CCNc1nc(NCC)nc(Nc2ccc(Cl)cc2)n1	x	x	x	-2	x	x
COC(=O)c1ccc(C(=O)OC)c(NC(=S)N2CCOCC2)c1	26	-2	0	-11	9	-14
Cc1ccc(NC(=O)Cc2n[nH]c(=S)n2C)cc1	3	-9	1	-8	2	-2
COc1ccc(/C=C/C(=O)N/C(=C\c2ccco2)C(=O)NCCc2nc3ccccc3[nH]2)cc1	-3	34*	-2	2	6	3
CCCCOc1ccc(C(O)=C(C#N)c2nc3ccccc3[nH]2)cc1	x	x	x	-10	x	x
N#CC1=C2Sc3ccccc3N2CCCC1=O	-2	34*	1	-19	1	-15
COc1cccc(CN2CCN(Cc3cc(OC)c(OC)c(OC)c3)CC2)c1OC	2	4	1	-5	-9	x
N#Cc1c(-c2cccnc2)c2c([nH]c1=O)-c1ccccc1OC2	+	14	0	-15	-4	6
O=c1c2c3c(sc2[nH]c(=S)n1Cc1ccco1)CCC3	-1	22	-1	-3	-2	1
COc1cc(OC)cc(-c2c(C#Cc3ccsc3)c3cc(-c4ccc(OC)c(OC)c4)ccc3n2C)c1	19	44*	-1	-3	-6	-3
Fc1ccc(C=NNc2ncnc3nc[nH]c23)cc1F	x	x	x	-3	x	x
NC(Cc1ccc(O)cc1)C(=O)NN=Cc1ccc(N(CCCl)CCCl)cc1 (stereo not given)	23	50*	x	4	x	x
O=C(c1cccs1)N(CCCn1ccnc1)c1nc2c(Cl)cccc2s1	x	x	x	77*	x	x
Cc1ccc(C(c2nnnn2C(C)(C)C)N(Cc2ccco2)Cc2cccs2)cc1 (stereo not given)	36*	-11	-3	-12	-8	12
COc1ccc(S(=O)(=O)NCCc2ccc(N(C)C)cc2)c(C)c1	x	x	x	9	x	x
Cc1cc(-n2c(=O)c(C#N)cc3c(=O)n4ccccc4nc32)no1	+	11	2	-5	50	1
COc1ccc(/C=C2\CCn3c2nc2cc(C(=O)O)ccc2c3=O)cc1O	-4	51*	x	3	5	-10
CCOC(=O)c1c(N)n(CCOC(=O)c2cccs2)c2nc3ccccc3nc12	173*	18	2	-10	95	-193
SMILES	FBA Mtb inh	GDH-TPI counter	UGM FP inh	SSB-PriA inh	Mtb bLac sens	Rv3671c inh
CC(=O)c1ccc(Nc2cc(C)nc3nc(C)nn23)cc1	-1	31*	-2	-13	7	-3
CC(C)NC(=O)c1ccc(-c2ccc(F)cc2)o1	x	x	x	-11	x	x
COC(=O)c1ccc(NC(=O)CSc2cc(NCc3ccc(Cl)cc3)ncn2)cc1	x	x	x	-1	x	x
CN(C)c1ccc(/C=N/N2C(=S)SC(C)(C)C2N(O)C(=O)Nc2ccc([N+](=O)[O-])cc2)cc1 (stereo not given)	0	51*	2	x	-7	8
COc1cccc(/C=N/Nc2ccnc(=O)[nH]2)c1O	-2	36*	-1	x	50	-2
COCC1CCN(C(=O)c2cc(COc3cccc4cnccc34)on2)CC1	20	8	1	-6	2	4
Cc1nn(-c2ccccc2)c(N2CCCC2)c1C=NNC(=O)C1CC1	x	x	x	-16	x	x
Cc1ccccc1NC(=O)c1sc2nc(N3CCOCC3)c3c(c2c1N)CCCC3	13	15	2	-3	51	2
Cc1c(/C=C(\CC(=O)O)c2nc3ccccc3s2)cc(C#N)n1C	10	43*	-2	7	-5	7
Cc1ccc2sc(N(CCCn3ccnc3)C(=O)c3ccco3)nc2c1C	x	x	x	88*	x	x
CCCOc1ccc2c(C)c(CC(=O)OC)c(=O)oc2c1	121*	24	-2	-8	-3	8
CCN1CCN(Cc2ccc(NC(=O)c3cc(NC(=O)c4cncc(-c5cccs5)c4)cc(OC)c3)cc2C(F)(F)F)CC1	1	3	-2	42*	100	-124
COc1ccc(CCNC(=O)COc2cc(C)cc3oc(=O)cc(C)c23)cc1OC	5	9	-2	-5	-2	3
CC1(c2ccccn2)Nc2ccccc2-c2nc3ccccc3n21 (stereo not given)	112*	23	-3	-2	5	-4
CCCCCn1c(=O)[nH]c2cc(-c3nc(-c4cccc(Br)c4)no3)ccc2c1=O	x	x	x	-10	x	x
O=C1NCCN1C(=O)NCC(O)c1csc2ccccc12 (stereo not given)	x	x	x	2	x	x
CC1COc2c(N3CCN(C)CC3)c(F)cc3c(=O)c(C(=O)O)cn1c23 (stereo not given)	97*	25	3	-4	100	-13
COc1cc(/C=N/NC(=O)c2c(C)nc3ccc(Cl)cn23)cc(OC)c1OC	-1	36*	0	x	-1	x
Nc1ccc(C(=O)NN=Cc2ccc(N3CCOCC3)s2)cc1	x	x	x	2	x	x
Cc1nc(NN=Cc2ccc(Br)cc2)cc(N2CCOCC2)n1	x	x	x	-22	x	x
CCCn1c(O)c(N=NC(=O)c2ccco2)c2ccccc21	6	33*	1	-3	94	-18
CC(C)Cc1nc(C(N)=O)c2[nH]c(=O)n(-c3ccc(F)cc3)c2n1	10	2	1	-3	7	-10
CC(C)CN(C1CCS(=O)(=O)C1)S(=O)(=O)c1cccs1 (stereo not given)	x	x	x	-8	x	x
